From PubChem
Most compounds without a hit are left out; they make up all but 12% or so of the library.
Sm TGR block: inhibitors of Schistosoma mansoni thioredoxin glutathione reductase | Q962Y6 | 360,000 compounds, 3% hits | purified TGR, DTNB reduction, TNB absorbance 405 nm | Potency, µM (top dose mostly 114 µM), actives largely listed as inhibitors | AID 485364; active = well fitted inhibition curve with a large enough effect; inconclusive = small, poorly fitted or top-dose-only effect; inactive = no such curve, though single readings can be large or run the other way; also: nearly all actives have a fitted effect of over 60% in size
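First, TGR (20 nM dispensed) and NADPH were mixed with compound. Second, a 15 min room-temperature incubation followed. Third, further NADPH and then DTNB were added to start the reaction. Finally, TNB absorbance was monitored kinetically.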
FMDV antiviral: foot and mouth disease virus antiviral activity | Potency, µM (titrated, usually from 57.9 µM), usual class: inhibitors | 410,000 compounds, 1.2% hits | FMDV antiviral cell-based qHTS; calls by dose curve; tested in HEK293T cells; also: read-out not given here; nearly all actives have a fitted effect of over 45% in size
Shiga inhibitor: Shiga toxin inhibition | inhibition, % at 38.7 µM | 290,000 compounds, 9.2% hits | AID 2315 | Vero cells, Shiga toxin protein synthesis inhibition reporter; in the data active = inhibition mostly above about 28%, no sharp cut-off; inactive = mostly below about 43%
CHX counter: counter-screen for Shiga toxin inhibitors: cycloheximide protein synthesis inhibition. cell reporter, cycloheximide protein synthesis inhibition counterscreen. max response, %. 300,000 compounds, 12% hits; in the data active = max response mostly above about 13%, no sharp cut-off; inactive = mostly below about 14%; also: read at 38.3 µM for the half of the compounds with a filed dose
Each line names hits and unclear results; the compound was inactive in the other large screens.

O=c1c(S(=O)(=O)c2ccccc2)cn(Cc2ccc(F)cc2)c2cc(N3CCOCC3)c(F)cc12	none (no result: Shiga inhibitor, CHX counter)
COc1ccc(C(=O)CSc2nc(C)cc(=O)[nH]2)cc1C	none
N#C/C(=C\c1ccc(OCc2ccc(Br)cc2)cc1)C(=O)Nc1cccc(C(=O)O)c1	Shiga inhibitor 95, CHX counter 23
COc1ccc(OCC(=O)N/N=C2\CCCc3ccccc32)cc1	none
O=C(NCCc1cn2ccccc2n1)c1ccccc1F	none
CCCC1=C(C(=O)OCC)C(c2ccc(OC)c(CSc3ccccn3)c2)C(C#N)=C(N)O1 (stereo not drawn)	Sm TGR block 32µM
O=C(Nc1ccccc1OC(F)F)c1cc2c(s1)CCC2	Shiga inhibitor 43, CHX counter 40
Fc1ccc(-n2nnc(-c3nccs3)n2)cc1	Shiga inhibitor 54, CHX counter 38
O=C(N/N=C/c1ccc(-c2ccc(Br)cc2)o1)c1ccc2c(c1)OCO2	none
O=C(NN=C1C2CC3CC(C2)CC1C3)c1ccccc1O	CHX counter 19
Cc1ccc(S(=O)(=O)N(C(=O)c2ccncc2)c2ccc(OC(=O)c3ccncc3)c3ccccc23)cc1	Sm TGR block 20µM
COC(=O)c1cccc(NC(=O)c2cc3ccccc3o2)c1	Shiga inhibitor 35.3, CHX counter 29.3
Cc1nn(C(=O)c2cccs2)c(C)c1CN1C(=O)c2ccccc2C1=O	none
COc1cc(O)c2c(=O)cc(-c3ccccc3)oc2c1	CHX counter 11.0
Cc1nc(-c2cccnc2)sc1CCNS(=O)(=O)c1ccc(F)cc1	none (no result: Shiga inhibitor, CHX counter)
CN(C(=O)c1ccc2c(c1)N(Cc1ccccc1F)C(=O)c1ccccc1S2)C1CCCCC1	none (no result: Shiga inhibitor, CHX counter)
Cc1ccc(C(=O)COC(=O)c2cc(-c3ccc(Cl)cc3)nc3ccccc23)cc1	none (no result: Shiga inhibitor, CHX counter)
CCOc1ccc2c(c1)c(=O)c(S(=O)(=O)c1ccccc1)cn2CC(=O)Nc1ccccc1OC	none (no result: Shiga inhibitor, CHX counter)
COc1ccc(C2C=C(c3ccccc3)Nc3nc(NC(=O)/C=C/c4ccc(F)cc4)nn32)cc1 (stereo not drawn)	none (no result: Shiga inhibitor, CHX counter)
O=C(NCCOCCO)C(=O)Nc1c2c(nn1-c1ccc(F)cc1)CSC2	none (no result: Shiga inhibitor, CHX counter)
Cc1ccc(CNC(=O)CCCn2c(=O)[nH]c3ccc(Br)cc3c2=O)cc1	none (no result: Shiga inhibitor, CHX counter)
CCN(CC)C(=O)Oc1ccc2c(=O)c(-c3ccc(OC)cc3)c(C)oc2c1	FMDV antiviral inconclusive
c1ccc(-c2csc3ncnc(N4CCN(Cc5ccc6c(c5)OCO6)CC4)c23)cc1	Sm TGR block 17.8µM, FMDV antiviral inconclusive
Cc1ccc(OCC(=O)N2CCCCC2)c(Br)c1	Shiga inhibitor 63, CHX counter 38
CCSc1nnc(NC(=O)C2Cc3ccccc3CN2C(=O)c2ccco2)s1 (stereo not drawn)	Sm TGR block 32µM
COC(=O)Cc1c(C)c2cc3c(c(C)c2oc1=O)OCN(CCc1ccccc1F)C3	Sm TGR block inconclusive (no result: Shiga inhibitor, CHX counter)
O=C(N/N=C/c1ccc(-c2ccccc2C(=O)O)o1)c1cccs1	Sm TGR block inconclusive, Shiga inhibitor 49, CHX counter 33
CC(=O)c1cccc(N2Cc3ccccc3C2=NC(=O)CCl)c1	Sm TGR block 18µM, CHX counter 25
CCCOc1ccccc1/C=C(\C#N)C(=O)Nc1cccc(C)n1	Shiga inhibitor 29, CHX counter 14
COc1cc(OC)c(N(C)C(=O)C2CCCN(c3ncnc4c3nc3n4CCCCC3)C2)cc1Cl (stereo not drawn)	FMDV antiviral inconclusive (no result: Shiga inhibitor, CHX counter)
O=C(Oc1cc(=O)oc2ccccc12)c1ccccc1	none
COc1ccccc1OCC(=O)Nc1ccc2c(c1)OCCO2	Shiga inhibitor 78, CHX counter 30
NC(=O)[C@@H]1CCCN1C(=O)c1ccc2oc(CCc3ccccc3)nc2c1	Shiga inhibitor 40, CHX counter 43
COc1ccccc1OCc1ccc(C(=O)N2CCN(C(=O)c3ccco3)CC2)cc1	Sm TGR block inconclusive, FMDV antiviral inconclusive
CCN(CC)CCN1C(=O)/C(=C\c2ccc(Cl)c([N+](=O)[O-])c2)SC1=Nc1ccc(OC)cc1	FMDV antiviral 25µM
CCOC(=O)[C@]12Cc3c(cc(OC)c(OC)c3OC)[C@H]1N(Cc1ccccc1)C(=O)c1cc(OC)ccc12	FMDV antiviral 17.8µM (no result: Sm TGR block, Shiga inhibitor, CHX counter)
Cc1ccc(NC(=O)CN(CCc2ccccc2)S(=O)(=O)c2ccccc2)c(C)c1	none (no result: Shiga inhibitor, CHX counter)
O=C(OCn1ncc(Cl)c(Cl)c1=O)c1ccccc1Cl	Sm TGR block 7.08µM, FMDV antiviral 10µM
CCOc1ccc(N(C)C(CNS(=O)(=O)c2ccccc2)c2ccccc2)cc1 (stereo not drawn)	none (no result: Shiga inhibitor, CHX counter)
O=C(Cn1nc(CNc2ccc(Cl)cc2)[n+]2c1CCCCC2)c1ccccc1	none
CCc1ccc(-n2c(N3CCN(c4cccc(Cl)c4)CC3)nc3ccccc3c2=O)cc1	none (no result: Shiga inhibitor, CHX counter)
C(=N\NCc1ccccc1)/c1ccc2ncccc2c1	Shiga inhibitor 79.2, CHX counter 38.2
CC(C)NC(=O)CSc1nc2ccccc2c(=O)n1Cc1ccc(C(=O)NC(C)C)cc1	none (no result: Shiga inhibitor, CHX counter)
CCN(CC)CCNc1nc(-n2nc(C)cc2C)nc2sc3c(c12)CC(C)(C)OC3	CHX counter 12
C=CCN=c1scc(-c2ccco2)n1/N=C/c1ccc(O)c(O)c1O	FMDV antiviral inconclusive
COc1ccc(NC(=O)CN(C)CC(=O)c2c(C)[nH]c3ccccc23)cc1	Sm TGR block inconclusive (no result: Shiga inhibitor, CHX counter)
CC(=O)c1cccc(N=Nc2c(C)[nH]c3ccccc23)c1	Shiga inhibitor 93, CHX counter 50
O=C(CSc1nccn1-c1ccc(F)cc1)Nc1ccc(OC(F)(F)F)cc1	none (no result: Shiga inhibitor, CHX counter)
CC(=O)c1cnc2c(-c3ccccc3)c(-c3ccccc3)nn2c1C	none
CCOC(=O)c1sc(NC(=O)c2cc3c(s2)CCC(C)C3)nc1C (stereo not drawn)	FMDV antiviral inconclusive
O=C(CNC(=O)c1cccc(Br)c1)N/N=C/c1ccc2c(c1)OCO2	Shiga inhibitor 79, CHX counter 24
Oc1ccc(/C=N/NC(=S)Nc2cccnc2)c(O)c1O	Sm TGR block 10µM, FMDV antiviral inconclusive
Cc1ccnc(NC(=O)CCC(=O)N(CC(=O)NCc2ccccc2)Cc2ccccc2)c1	none
CCOC(=O)CSc1nc2ccc(NC(=O)c3ccccc3F)cc2s1	none (no result: Shiga inhibitor, CHX counter)
CCCc1cc(C(=O)Nc2cccnc2)no1	Shiga inhibitor 89, CHX counter 72
Cc1ccc2occ(CC(=O)Nc3ccc(S(=O)(=O)N4CCC(C)CC4)cc3)c2c1	none (no result: Shiga inhibitor, CHX counter)
Clc1ccc(Cn2ncc3c(N4CCOCC4)ncnc32)cc1	FMDV antiviral inconclusive
CC(C)(C)OC(=O)NNC(=O)c1ccc(Cl)cc1	CHX counter 13.4
O=C(Nc1ncccn1)c1ccc([N+](=O)[O-])cc1	none
CCN(CC)c1ccc(C(=O)OCC(=O)Nc2ccccc2-c2ccccc2)cc1	FMDV antiviral 18µM
COc1cccc(C=Nc2ccc(N3CCOCC3)cc2)c1O	none
CCOc1ccc(CC(=O)NCc2ccc3c(c2)CCN3C(=O)c2ccccc2)cc1OCC	none (no result: Shiga inhibitor, CHX counter)
COc1ccc(-n2c(C)cc(/C=C(\C#N)C(=O)NCc3ccco3)c2C)cc1	Shiga inhibitor 50.5, CHX counter 47.4
CCOC(=O)c1ccc(NC(=S)Nc2ccccn2)cc1	Shiga inhibitor 39.8, CHX counter 26.5
COc1ccc(/C=C2/SC(=S)N(CCCC(=O)Nc3cccc(O)c3)C2=O)cc1	Shiga inhibitor 45, CHX counter 35
COc1ccc(-n2cnnc2SCC(=O)N2CCN(c3ccccc3)CC2)cc1	FMDV antiviral inconclusive
O=C(COC(=O)c1cc(-c2cccs2)nc2ccccc12)NCc1ccco1	Sm TGR block 40µM, Shiga inhibitor 90, CHX counter 29
COc1cccc(C2=CC(c3ccc(N(C)C)cc3)n3ncnc3N2)c1 (stereo not drawn)	Sm TGR block inconclusive (no result: FMDV antiviral)
O=C(/C=C/c1ccccc1)Nn1cnc2ccccc2c1=O	CHX counter 21
CC(=O)c1c(C)[nH]c(C(=O)NCCC2=CCCCC2)c1C	Shiga inhibitor 105, CHX counter 49
Oc1ccccc1/C=N/NP(=S)(c1ccccc1)c1ccccc1	none
COc1ccc(-c2nnc(-c3ccc(N(C)C)cc3)o2)cc1	none
